Holding throughout (set-up): scale not given: direction of the effect not stated beside the values
The target of assay [1] is Protein translocase subunit SecA (Escherichia coli (strain K12)) (UniProt P10408). Nature of the assay: Assay to Identify E. coli SecA ATPase Inhibitors. It is filed as functional. To be noted: 30 µM.
The target in assay [2] is T1, Ubiquitin-activating enzyme e1, putative (Leishmania donovani (strain BPK282A1)) (UniProt E9BSI1).
T1 sequence (whole entry): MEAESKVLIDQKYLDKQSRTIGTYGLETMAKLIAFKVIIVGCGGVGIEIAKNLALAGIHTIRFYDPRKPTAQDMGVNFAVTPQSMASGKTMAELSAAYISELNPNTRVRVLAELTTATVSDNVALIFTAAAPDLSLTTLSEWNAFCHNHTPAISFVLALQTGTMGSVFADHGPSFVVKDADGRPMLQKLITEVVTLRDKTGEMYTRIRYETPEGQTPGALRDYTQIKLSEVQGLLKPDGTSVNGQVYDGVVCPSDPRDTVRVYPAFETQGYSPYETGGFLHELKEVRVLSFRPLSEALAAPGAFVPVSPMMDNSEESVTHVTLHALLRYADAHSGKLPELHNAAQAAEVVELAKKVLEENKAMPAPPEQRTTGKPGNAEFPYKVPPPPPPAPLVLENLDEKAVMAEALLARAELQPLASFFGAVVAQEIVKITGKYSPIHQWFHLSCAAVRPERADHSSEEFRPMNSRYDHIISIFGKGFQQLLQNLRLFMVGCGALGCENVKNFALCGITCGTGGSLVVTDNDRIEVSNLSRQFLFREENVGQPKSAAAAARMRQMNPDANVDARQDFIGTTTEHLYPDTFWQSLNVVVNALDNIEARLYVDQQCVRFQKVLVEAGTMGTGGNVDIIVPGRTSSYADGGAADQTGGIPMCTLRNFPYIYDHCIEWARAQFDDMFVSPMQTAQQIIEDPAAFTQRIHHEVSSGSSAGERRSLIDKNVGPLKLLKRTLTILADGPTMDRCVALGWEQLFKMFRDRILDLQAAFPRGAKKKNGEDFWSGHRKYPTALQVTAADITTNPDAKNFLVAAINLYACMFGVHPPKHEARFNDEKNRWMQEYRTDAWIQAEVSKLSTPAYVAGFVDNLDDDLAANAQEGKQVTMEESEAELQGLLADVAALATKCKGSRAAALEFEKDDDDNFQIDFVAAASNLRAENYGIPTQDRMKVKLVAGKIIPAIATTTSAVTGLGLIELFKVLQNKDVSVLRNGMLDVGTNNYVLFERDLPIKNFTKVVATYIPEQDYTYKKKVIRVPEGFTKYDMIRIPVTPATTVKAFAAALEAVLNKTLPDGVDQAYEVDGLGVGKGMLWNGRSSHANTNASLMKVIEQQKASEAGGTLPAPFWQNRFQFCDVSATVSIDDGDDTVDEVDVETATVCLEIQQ
As to the kind of experiment: Leishmania donovani Ubiquitin Activating Enzyme (LdE1). To be noted: 30 µM. It is filed as functional.

For assay [3], the target named is Sialic acid-binding Ig-like lectin 9 (Homo sapiens) (UniProt Q9Y336). As to the kind of experiment: Hs-Siglec9 ALPHAscreen SOP 20170721. To be noted: 10 µM.
The subject of assay [4] is Trypanosoma cruzi. As to the kind of experiment: Trypanosoma cruzi phosphomannomutase and mannose-1-phosphate guanylyltransferase assay. It is filed as functional. To be noted: 10 µM.
Assay [5] deals with T2, Arginase-2, mitochondrial (Homo sapiens) (UniProt P78540).
T2 sequence (whole entry): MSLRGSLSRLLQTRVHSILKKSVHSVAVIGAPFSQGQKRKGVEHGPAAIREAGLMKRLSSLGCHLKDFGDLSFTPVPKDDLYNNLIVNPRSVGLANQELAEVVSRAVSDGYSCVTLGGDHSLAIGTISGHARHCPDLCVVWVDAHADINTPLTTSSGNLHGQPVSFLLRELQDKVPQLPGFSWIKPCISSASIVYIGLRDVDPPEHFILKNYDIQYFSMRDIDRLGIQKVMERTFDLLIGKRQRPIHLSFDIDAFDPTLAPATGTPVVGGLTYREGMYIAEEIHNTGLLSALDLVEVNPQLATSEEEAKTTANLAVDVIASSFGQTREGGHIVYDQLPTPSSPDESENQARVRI
As to the kind of experiment: in vitro enzyme assay to detect the production of urea directly proportional to the activity of Arginase II. Further: in the data most compounds retested in dose-response had high values. The assay is classed as functional. Conditions: 33.3 µM.

Assay [6] deals with T3, Proteasome subunit beta (Trypanosoma cruzi) (UniProt O96673).
T3 sequence (whole entry): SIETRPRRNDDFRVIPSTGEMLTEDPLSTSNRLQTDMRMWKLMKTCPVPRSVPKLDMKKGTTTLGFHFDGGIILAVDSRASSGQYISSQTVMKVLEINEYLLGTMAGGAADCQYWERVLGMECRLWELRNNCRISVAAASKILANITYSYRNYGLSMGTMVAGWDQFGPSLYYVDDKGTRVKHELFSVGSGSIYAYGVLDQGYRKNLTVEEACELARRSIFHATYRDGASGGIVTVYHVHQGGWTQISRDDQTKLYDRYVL
As to the kind of experiment: Trypanosoma cruzi proteasome chymotrypsin-like activity (TcProtChymo) assay. Further: in the data most compounds retested in dose-response had high values. It is filed as functional. Conditions: 9.37 µM.

Assay [7] is filed under the species Homo sapiens. Nature of the assay: To identify inhibition of the IFN signalling (Jak-Stat) pathway via expression of an eGFP reporter gene under the control of an IFN-stimulated response element (ISRE) containing MxA promoter. It is filed as functional. To be noted: 30 µM. (In a reporter assay the amount or activity of a reporter protein is the signal.)
In assay [8] the target is T4, Tyrosyl-tRNA synthetase, putative (Trypanosoma cruzi (strain CL Brener)) (UniProt Q4DSP6).
T4 sequence (whole entry): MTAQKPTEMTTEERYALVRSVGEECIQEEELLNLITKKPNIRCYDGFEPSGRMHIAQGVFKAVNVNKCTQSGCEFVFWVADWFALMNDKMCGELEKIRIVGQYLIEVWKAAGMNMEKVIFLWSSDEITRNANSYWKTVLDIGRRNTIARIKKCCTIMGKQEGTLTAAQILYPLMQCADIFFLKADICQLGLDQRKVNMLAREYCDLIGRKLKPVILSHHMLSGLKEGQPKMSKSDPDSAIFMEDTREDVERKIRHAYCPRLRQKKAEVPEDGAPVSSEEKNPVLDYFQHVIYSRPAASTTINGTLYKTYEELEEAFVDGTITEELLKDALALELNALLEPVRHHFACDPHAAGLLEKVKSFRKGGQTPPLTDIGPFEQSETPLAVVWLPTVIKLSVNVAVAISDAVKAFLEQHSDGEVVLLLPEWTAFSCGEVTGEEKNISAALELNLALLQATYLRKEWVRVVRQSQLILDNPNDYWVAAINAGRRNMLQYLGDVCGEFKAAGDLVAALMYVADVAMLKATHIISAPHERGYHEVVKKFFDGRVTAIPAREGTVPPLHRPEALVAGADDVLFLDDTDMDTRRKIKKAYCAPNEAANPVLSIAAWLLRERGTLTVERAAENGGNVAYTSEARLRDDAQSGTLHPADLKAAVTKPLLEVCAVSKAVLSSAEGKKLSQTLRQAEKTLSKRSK
As to the kind of experiment: Trypanosoma cruzi tyrosyl tRNA synthetase (TcYRS) _High Tyrosine SOP. Further: in the data most compounds retested in dose-response had high values. The assay is classed as functional. Conditions: 30 µM.

For assay [9], the target named is T4, Tyrosyl-tRNA synthetase, putative (Trypanosoma cruzi (strain CL Brener)). Nature of the assay: Trypanosoma cruzi tyrosyl tRNA synthetase (TcYRS) SOP. It is filed as functional. To be noted: 30 µM.
Assay [10] addresses Chromo domain-containing protein 1 (Saccharomyces cerevisiae (strain ATCC 204508 / S288c) (Baker's yeast)) (UniProt P32657). As to the kind of experiment: ScCHD-1 Enzyme Inhibition Assay. Further: in the data most compounds retested in dose-response had high values. It is filed as functional. Conditions: 30 µM.

For part of these data: Results with a measured potency or affinity are listed apart.

Chromo domain-containing protein 1 (Saccharomyces cerevisiae (strain ATCC 204508 / S288c) (Baker's yeast)), sequence (P32657 whole entry, the tested form may be a part): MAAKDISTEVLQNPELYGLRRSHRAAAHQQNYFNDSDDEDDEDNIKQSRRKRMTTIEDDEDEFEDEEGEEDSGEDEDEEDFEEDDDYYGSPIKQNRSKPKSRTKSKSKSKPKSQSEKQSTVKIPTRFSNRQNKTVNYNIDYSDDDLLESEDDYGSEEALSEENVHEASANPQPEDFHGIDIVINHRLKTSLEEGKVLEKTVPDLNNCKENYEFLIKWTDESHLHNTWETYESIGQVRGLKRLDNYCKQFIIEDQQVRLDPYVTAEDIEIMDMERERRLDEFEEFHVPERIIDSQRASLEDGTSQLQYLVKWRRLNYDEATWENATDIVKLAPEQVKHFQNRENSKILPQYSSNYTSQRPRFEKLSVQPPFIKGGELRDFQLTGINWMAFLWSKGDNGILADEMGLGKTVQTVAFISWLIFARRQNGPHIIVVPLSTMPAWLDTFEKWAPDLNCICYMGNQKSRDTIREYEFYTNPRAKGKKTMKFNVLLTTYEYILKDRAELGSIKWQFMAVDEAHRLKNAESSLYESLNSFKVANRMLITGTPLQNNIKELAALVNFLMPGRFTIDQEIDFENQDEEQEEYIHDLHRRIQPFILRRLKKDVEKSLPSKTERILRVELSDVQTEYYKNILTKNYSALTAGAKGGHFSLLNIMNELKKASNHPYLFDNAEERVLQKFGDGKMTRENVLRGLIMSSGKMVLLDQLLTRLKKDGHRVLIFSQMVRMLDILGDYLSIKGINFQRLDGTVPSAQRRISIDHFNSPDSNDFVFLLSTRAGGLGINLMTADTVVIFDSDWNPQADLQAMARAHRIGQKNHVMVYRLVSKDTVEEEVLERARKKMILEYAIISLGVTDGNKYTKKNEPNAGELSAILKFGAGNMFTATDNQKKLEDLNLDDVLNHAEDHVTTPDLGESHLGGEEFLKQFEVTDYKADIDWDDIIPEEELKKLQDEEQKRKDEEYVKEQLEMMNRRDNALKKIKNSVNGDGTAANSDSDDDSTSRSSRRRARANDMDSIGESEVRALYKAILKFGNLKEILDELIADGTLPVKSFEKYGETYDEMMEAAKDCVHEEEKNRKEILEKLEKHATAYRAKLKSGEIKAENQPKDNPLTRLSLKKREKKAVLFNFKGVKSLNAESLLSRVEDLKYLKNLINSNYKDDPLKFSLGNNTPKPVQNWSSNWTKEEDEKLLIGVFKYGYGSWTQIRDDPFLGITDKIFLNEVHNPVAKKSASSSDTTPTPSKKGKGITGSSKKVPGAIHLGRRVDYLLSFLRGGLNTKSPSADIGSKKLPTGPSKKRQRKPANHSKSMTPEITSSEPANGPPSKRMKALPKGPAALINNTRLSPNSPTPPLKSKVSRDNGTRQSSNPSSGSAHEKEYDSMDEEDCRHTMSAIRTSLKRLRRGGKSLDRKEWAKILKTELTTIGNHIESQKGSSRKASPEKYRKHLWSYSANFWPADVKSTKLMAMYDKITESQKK
Protein translocase subunit SecA (Escherichia coli (strain K12)), sequence (P10408 whole entry): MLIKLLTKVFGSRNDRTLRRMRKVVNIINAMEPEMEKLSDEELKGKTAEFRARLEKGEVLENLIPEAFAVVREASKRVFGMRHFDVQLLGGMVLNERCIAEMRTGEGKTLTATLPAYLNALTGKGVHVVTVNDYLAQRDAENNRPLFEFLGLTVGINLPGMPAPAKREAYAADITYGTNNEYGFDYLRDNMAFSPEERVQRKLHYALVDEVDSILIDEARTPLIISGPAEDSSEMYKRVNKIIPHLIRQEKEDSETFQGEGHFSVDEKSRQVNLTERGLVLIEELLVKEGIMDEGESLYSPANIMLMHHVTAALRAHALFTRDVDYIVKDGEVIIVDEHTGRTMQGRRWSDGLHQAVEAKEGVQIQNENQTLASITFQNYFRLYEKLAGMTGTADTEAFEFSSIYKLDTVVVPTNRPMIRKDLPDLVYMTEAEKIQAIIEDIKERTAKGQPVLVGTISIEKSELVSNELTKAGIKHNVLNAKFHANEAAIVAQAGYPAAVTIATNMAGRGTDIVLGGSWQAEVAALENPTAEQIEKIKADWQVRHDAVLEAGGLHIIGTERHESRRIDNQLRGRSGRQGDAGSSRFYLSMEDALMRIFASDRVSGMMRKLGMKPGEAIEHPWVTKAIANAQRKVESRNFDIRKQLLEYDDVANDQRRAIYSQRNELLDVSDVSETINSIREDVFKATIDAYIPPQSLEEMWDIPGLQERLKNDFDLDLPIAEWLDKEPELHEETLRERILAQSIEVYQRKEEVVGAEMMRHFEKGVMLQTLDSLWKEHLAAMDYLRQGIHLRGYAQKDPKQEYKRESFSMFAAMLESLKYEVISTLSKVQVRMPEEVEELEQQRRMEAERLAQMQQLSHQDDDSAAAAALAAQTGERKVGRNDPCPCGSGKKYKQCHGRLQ
Sialic acid-binding Ig-like lectin 9 (Homo sapiens), sequence (Q9Y336 whole entry): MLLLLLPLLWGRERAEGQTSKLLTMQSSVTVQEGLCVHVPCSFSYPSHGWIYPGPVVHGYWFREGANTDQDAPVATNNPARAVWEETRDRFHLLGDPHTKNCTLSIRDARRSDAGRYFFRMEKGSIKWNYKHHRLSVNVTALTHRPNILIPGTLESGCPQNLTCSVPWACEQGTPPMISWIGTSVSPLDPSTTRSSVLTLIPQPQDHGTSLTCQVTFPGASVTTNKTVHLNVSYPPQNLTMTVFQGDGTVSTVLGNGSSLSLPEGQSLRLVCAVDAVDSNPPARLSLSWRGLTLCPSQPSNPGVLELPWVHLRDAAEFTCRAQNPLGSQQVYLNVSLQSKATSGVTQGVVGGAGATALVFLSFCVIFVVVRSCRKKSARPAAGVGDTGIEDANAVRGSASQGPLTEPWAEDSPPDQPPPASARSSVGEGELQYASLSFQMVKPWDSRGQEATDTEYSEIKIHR

Regarding `CN(C)Cc1ccc(C2CCCCN2C(=O)c2cccc(CO)n2)cc1` (stereo not given), the Percent Effect in assay [1] was -5.85%; in assay [2], 13.5%; in assay [3] it was 26.3%; in assay [4], 9.8%; in assay [5] it was 23.4%; in assay [6] it was 9.25%. For the same molecule, the Percent Effect in [7] worked out at 8.84%; in assay [8], 6.92%; in assay [9], 14.6%; in assay [10], 80.3%.
`Cc1cccnc1CN(C)CC1(O)CCCN(CC2CCCCC2)C1=O` (stereo not given): the Percent Effect is -5.13% in [1]; -2.7% in [2]; 19.5% in [3]; 6.69% in [4]; 5.94% in assay [5]; 9.76% in assay [6]. Moreover, the Percent Effect was 23% in assay [7], 13.3% in assay [8], 17.1% in assay [9] and -2.65% in [10].
Consider `Cc1ccc(-c2nc(CCNC(=O)CCN3CCOC3=O)co2)cc1`, for which the Percent Effect in assay [1] is -3.11%; in assay [2], 5.33%; in assay [3], 5.5%; in [4], -0.602%; in assay [5] it was 8.87%; in assay [6] it was 7.72%. Further, the Percent Effect in assay [7] is 33.2%; in [8] it was 6.84%; in [9], 5.13%; in [10], -8.83%.
As to `NC(=O)C1CCN(C(=O)c2cccc(OCc3cscn3)c2)CC1`, the Percent Effect in [1] is -1.56%; in [2], 10.3%; in [3] it was -4.08%; in assay [4], -3.1%; in [5], 5.33%; in assay [6], 5.89%. Moreover, the Percent Effect was 26.4% in assay [7], 2.39% in [8], 10.8% in assay [9] and -2.13% in assay [10].
As for `Cc1cccnc1C(=O)N1CCCCC1c1[nH]ncc1S(C)(=O)=O` (stereo not given), the Percent Effect was -3.04% in assay [1]; 6.67% in assay [2]; 0.367% in assay [3]; -1.97% in [4]; 6.64% in assay [5]; 4.76% in assay [6]. The Percent Effect in assay [7] is 0.716%; in [8] it was 7.41%; in assay [9], 7.5%; in [10] it was -19.6%.
With `Fc1cccc(CN2CCO[C@H]3[C@@H](OCc4ccccn4)CC[C@@H]32)c1`, the Percent Effect in assay [1] was -6.18%; in assay [2], 6.49%; in [3], -6.92%; in assay [4] it was 7.3%; in [5] it was -3.24%; in [6], 8.91%. The Percent Effect is 4.17% in [7], 2.63% in assay [8], 15.4% in [9] and -0.559% in assay [10].
For the molecule `COc1ccc(CN2CCC3(CC2)NC(=O)CC3c2ccncc2)cc1` (stereo not given), the Percent Effect in [1] was -7.89%; in assay [2], -6.49%; in assay [3] it was 3.29%; in assay [4], -2.43%; in assay [5], -4.05%; in assay [6], 9.27%. Also, the Percent Effect in [7] is 5.38%; in assay [8] it was -0.526%; in assay [9] it was 2.56%; in assay [10], -1.91%.
In the case of `CC(C)(C)c1n[nH]c(C2CN(C(=O)CCc3cscn3)CCO2)n1` (stereo not given), the Percent Effect is -2.17% in [1]; 7.69% in assay [2]; 15.8% in assay [3]; 4.41% in [4]; 5.33% in [5]; 0.597% in assay [6]. Moreover, the Percent Effect in assay [7] is 6.37%; in [8] it was 3.35%; in assay [9], 13.2%; in assay [10], -1.16%.
As to `O=C1CC2(CCCCN2C(=O)c2ccsc2)CN1CC1CC1` (stereo not given), the Percent Effect in assay [1] was -4.46%; in [2] it was 11.7%; in assay [3], 1.96%; in [4], 2.44%; in [5], 4.57%; in assay [6], 0.429%. For the same molecule, the Percent Effect in [7] is -8.36%; in assay [8] it was 8.7%; in [9], 15%; in assay [10], -4.62%.
As to `Cc1cc(C)n(C2CCCN(C(=O)COCC(F)(F)F)C2)n1` (stereo not given), the Percent Effect in assay [1] is -4.46%; in [2], 2.56%; in assay [3], 11.4%; in [4] it was 0.657%; in assay [5], 6.15%; in [6], -7.59%. The Percent Effect in assay [7] was -11.3%; in [8], 1.44%; in assay [9] it was -1.21%; in assay [10], -0.331%.
With `CN1CCN(c2ncnc3c2c(C(=O)NC2CC2)c2ccccn23)CC1`, the Percent Effect in [1] is -0.824%; in assay [2] it was -6.49%; in assay [3] it was 1.78%; in [4], -5.16%; in assay [5], 3.24%; in [6] it was -2.56%. Besides, the Percent Effect in assay [7] is 0.0174%; in assay [8], -1.58%; in [9], 0%; in assay [10], -13.6%.
Take `Cc1ccc(NC2CCN(C(=O)c3cc(C(N)=O)cs3)CC2)nn1`: the Percent Effect was -3.49% in assay [1]; 2.67% in assay [2]; 2.8% in assay [3]; 1.41% in assay [4]; 0.444% in [5]; 7.55% in assay [6]. Further, the Percent Effect in assay [7] is 21.6%; in assay [8], 1.58%; in assay [9] it was 5.13%; in [10], -4.07%.

These data come from ChEMBL document CHEMBL3988442, “University of Dundee, Small-Polar-MMV Screening Library” (2021).
